Screening results (PubChem BioAssay)
Rab9 prom act – activates the Rab9 promoter | Huh7 Rab9 promoter-luciferase reporter, luminescence, 24 h | Potency, µM (doses to about 9.22 µM), inactives show at the highest dose activation, negative = inhibition, actives largely listed as activators | hit rate 2.8% among 320,000 | AID 485297; also: % of control where 0% means no effect; nearly all actives have a fitted effect of over 60% in size
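Promoter activation is measured as luciferase luminescence in Huh7 cells stably transfected with a Rab9 promoter–luciferase construct, following 24 h compound exposure at 37 °C and 10 min reagent incubation at ambient temperature.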
FLuc counter – counter-screen for miR-21 project: firefly luciferase inhibitors or activators; purified FLuc, Km substrates, luminescence inhibition; P08659; AID 588342; Potency, µM (highest dose often 57.5 µM), for the others: at the highest dose activity change, negative = inhibition, hits mostly inhibitors; hit rate 6.9% among 360,000;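 also: plate controls were vehicle for no effect and reference inhibitor for full effect; nearly all actives have a fitted effect of over 55% in size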
Target sequence (P08659 whole entry, looked up): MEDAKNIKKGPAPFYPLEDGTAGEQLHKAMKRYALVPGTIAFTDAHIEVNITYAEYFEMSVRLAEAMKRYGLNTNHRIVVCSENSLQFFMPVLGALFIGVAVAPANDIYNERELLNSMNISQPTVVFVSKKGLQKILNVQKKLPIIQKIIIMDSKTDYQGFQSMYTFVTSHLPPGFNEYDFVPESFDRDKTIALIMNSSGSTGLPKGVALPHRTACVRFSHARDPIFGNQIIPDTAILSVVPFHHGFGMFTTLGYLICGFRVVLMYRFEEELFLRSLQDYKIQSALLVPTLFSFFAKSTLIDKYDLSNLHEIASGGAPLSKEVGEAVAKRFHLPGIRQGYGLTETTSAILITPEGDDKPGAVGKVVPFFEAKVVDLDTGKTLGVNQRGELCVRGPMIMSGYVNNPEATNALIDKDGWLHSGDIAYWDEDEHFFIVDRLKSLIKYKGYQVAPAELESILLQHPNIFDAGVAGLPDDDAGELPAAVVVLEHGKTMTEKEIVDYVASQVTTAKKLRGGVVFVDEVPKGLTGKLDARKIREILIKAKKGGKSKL
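Purified P. pyralis luciferase, 10 nM final, with Km-level 10 uM D-luciferin and 10 uM ATP in 50 mM Tris acetate pH 7.5, 10 mM Mg acetate, 0.01% Tween-20, 0.05% BSA; 6-point qHTS titration about 60 µM downward; luminescence read.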
ELG1 DNA repair – ELG1-dependent DNA repair inhibition. HEK293T ELG1-luciferase reporter, luminescence, 16 h; DNA damage induced by 5-fluorouridine. hit rate 2.3% among 330,000. AID 504467. Potency, µM (highest dose often 46.1 µM), without a hit: top-dose activity change, negative = inhibition, actives largely listed as inhibitors; also: % is scaled to controls: 0 for no effect and ±100 for the full control effect; nearly all actives have a fitted effect of over 55% in size
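DMSO vehicle served as the neutral condition. Each well held 2,000 cells given 5-fluorouridine plus compound; after 16 hr at 37 °C/5% CO2, ONE-Glo was added and luciferase measured 30 min later.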
NPC1 prom act – activates the NPC1 promoter; Huh7 NPC1 promoter luciferase reporter, 24 h; Potency, µM (highest dose often 9.22 µM), inactives show at the top dose activation, actives largely listed as activators; hit rate 2.4% among 320,000; also: % of control where 0% means no effect; nearly all actives have a fitted effect of over 60% in size
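Readout is luciferase luminescence, reflecting NPC1 promoter activation in stably transfected Huh7 cells after 24 h compound exposure at 37 °C in reduced-serum medium with 10% FBS.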
ELG1 genotox – induces genotoxicity in HEK293T cells with luciferase-tagged ELG1. HEK293T ELG1-luciferase reporter, luminescence, 16 h. Potency, µM (titrated, usually from 46 µM), without a hit: at the top dose activity change, positive = activation, most hits filed as activators. hit rate 1.3% among 330,000. AID 504466; also: % of control where 0% means no effect; nearly all actives have a fitted effect of over 60% in size
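Step 1: seed 2,000 HEK293T ELG1-luciferase cells per well. Step 2: add compound or DMSO, incubate 16 hr at 37 °C. Step 3: ONE-Glo, 30 min at room temperature, read luminescence.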
SMN2 splice up – SMN2 splice variant enhancement. HEK293 SMN2-luciferase splicing reporter, luminescence, 30-36 h. Potency, µM (top dose mostly 46.1 µM), inactives show at the highest dose activity change, positive = activation, usual class: activators. hit rate 2.8% among 210,000. AID 1458; also: % of control where 0% means no effect; nearly all actives have a fitted effect of over 55% in size
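HEK293 cells carry an SMN2 minigene-luciferase reporter in which exon 7 inclusion puts luciferase in frame. Cells were seeded at 2000 cells/well, attached for 10-12 hours, then exposed to compounds for 30-36 hours at 37C before ONE-Glo luminescence.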
Numbers without * were called inactive; u = inconclusive; x = no result shown. Rows were chosen to be rich in hits. Some 9.2% of all compounds tested hit in one or more screens of this group. Calls follow the shape of the dose curve; as a rule, active = well fitted curve in the direction sought with a large enough effect; inconclusive = small, poorly fitted or top-dose-only effect, or another doubt; inactive = no such curve, though single readings can be large; an effect the other way counts as inactive or inconclusive. Potency is read from the fitted curve at half-maximal effect.

SMILES	Rab9 prom act	FLuc counter	ELG1 DNA repair	NPC1 prom act	ELG1 genotox	SMN2 splice up
Cc1ccc(C2C=NN(c3ccccc3)C2=O)cc1 (stereo not drawn)	u	12µM*	u	16%	u	x
Cc1ccc(NC(=S)N2CCN(S(=O)(=O)c3ccc(C)cc3)CC2)cc1	-3%	4%	-5%	4%	-6%	x
CNc1nc(-c2ccc3c(c2)CCN3C(=O)c2cccc(F)c2)cs1	2µM*	4.8µM*	u	u	0%	x
CCOc1ccccc1Nc1nnc(SCC(=O)Nc2cccc(S(=O)(=O)NC3=NCCCCC3)c2)s1	-9%	-15%	18µM*	-6%	-9%	-43%
CN(C)c1ccc(-c2nc(Nc3ccncc3)c3ccccc3n2)cc1	x	x	x	x	x	11µM*
CCCN1C(=O)c2[nH]nc(-c3cccc(OC)c3)c2C1c1ccccn1 (stereo not drawn)	x	-9%	x	x	x	10%
O=S(=O)(c1cccc(-c2csc(N/N=C/c3ccco3)n2)c1)N1CCOCC1	-10%	u	23µM*	-2%	-15%	x
CC(Oc1ccccc1)C(=O)N1CCN(C(=O)C(C)Oc2ccccc2)CC1 (stereo not drawn)	4%	-2%	6.5µM*	-3%	-12%	x
Cc1cc(C)c(NC(=O)C2CCN(c3nnc(C)c4c(C)n(-c5ccccc5)nc34)CC2)c(C)c1	x	-6%	x	x	x	x
Nc1nnc(SCC(=O)Nc2nnc(-c3ccccc3)o2)s1	-2%	u	-5%	1%	0%	x
CCc1nc2c(sc3nc4c(cc32)COC(C)(C)C4)c(=O)n1Cc1ccccc1	-13%	-10%	-5%	-6%	-5%	-34%
O=C(Nc1nc2ccccc2[nH]1)C1CC1	0%	u	18%	-15%	10%	10µM*
Cc1ccc(-c2nc3ccccc3nc2NN)cc1	u	1.3µM*	u	6%	8.2µM*	x
COc1ccc2[nH]c(C(=O)N/N=C/c3ccc(OC)c(O)c3)cc2c1	-11%	5.4µM*	u	-15%	11%	x
CCOc1ccc(-n2c(=O)c3c(C)c(C)sc3n(CC(=O)N(CC)Cc3ccccc3)c2=O)cc1	x	3%	x	x	x	-3%
Cc1ccc(N2CC(C(=O)N/N=C/c3c(F)cccc3Cl)CC2=O)cc1 (stereo not drawn)	1%	0%	9.2µM*	-1%	3%	x
CCOC(=O)c1sc(NC(=O)CNCc2ccccn2)c(C(=O)OCC)c1C	-7%	2%	12µM*	-1%	-10%	x
Cc1cc(-c2ccccc2)n(-c2ccccc2)n1	u	15µM*	u	u	u	x
Cc1cc(N2CCN(c3ccccc3Cl)CC2)n2cc(-c3ccccc3)nc2n1	-8%	u	u	1%	-21%	-7%
Clc1ccccc1CN1CCN(/N=C/C=C\c2ccco2)CC1	u	17µM*	u	13%	13%	20%
O=C(CSCc1ccc(F)cc1)Nc1nc2c(s1)CCCC2	7%	-12%	11%	-5%	-1%	-6%
c1ccc(-c2cn3c(n2)-c2ccccc2C3)cc1	0.56µM*	0.43µM*	u	3.2µM*	u	0.5µM*
Cc1ccc(NC(=O)/C(C#N)=C(\N)C(Cl)(Cl)Cl)nc1	u	2.1µM*	u	u	u	x
Cc1cccc(N2CCN(C(=O)c3cccc(-n4c(C)nc5cccnc54)c3)CC2C)c1 (stereo not drawn)	x	-6%	x	x	x	x
Cc1cccc(Cc2c(C)nc3nc(SCC(=O)NCc4ccccc4)nn3c2C)c1	x	-3%	x	x	x	-28%
SMILES	Rab9 prom act	FLuc counter	ELG1 DNA repair	NPC1 prom act	ELG1 genotox	SMN2 splice up
COc1c(Cl)cc(Cl)cc1/C=C(\C#N)c1nc2ccccc2[nH]1	x	2%	x	x	x	x
Cc1cc(/C=C2\SC(=S)NC2=O)c(C)n1-c1ccc(O)cc1	1.8µM*	0.85µM*	u	1.8µM*	u	x
Cc1nn(CC(=O)NCc2ccc(N(C)C)cc2)c(=O)c2c(C)n(-c3ccc(Cl)cc3)nc12	x	-9%	x	x	x	x
CC(C)c1ccc(/C=N/NC(=O)c2c(Cl)cnn2C)cc1	2.8µM*	0.67µM*	u	3.2µM*	18µM*	8.9µM*
COC(=O)c1cc(NC(=O)c2cc(-c3ccc(C(F)(F)F)cc3)oc2C(F)(F)F)ccc1N1CCOCC1	-12%	1%	u	-6%	-11%	x
COc1cccc(C(=O)Nc2nc3c(s2)CCCC3)c1	x	1.9µM*	x	x	x	x
CCn1cc(Br)c(C(=O)NN)n1	2%	3%	u	u	1%	8%
CC(=O)c1cccc(NC(=O)NC2CCCc3ccccc32)c1 (stereo not drawn)	-7%	-3%	-1%	-2%	-2%	x
COc1ccc(C(=O)Nc2cccc(NC(=O)c3cccs3)c2)cc1	19%	9.5µM*	22%	18%	0%	x
CCCCC(C)(C)[C@H](O)/C=C/[C@H]1[C@H](O)CC(=O)[C@@H]1C/C=C\CCCC(=O)O	x	x	x	x	x	11%
COC(=O)c1ccc(NC(=O)CSc2nc(=O)[nH]c3c2CCCC3)cc1	x	1%	x	x	x	x
COc1ccc(CNC(=O)CN2C(=O)CCn3nc(-c4ccccc4)cc32)c(OC)c1	x	-3%	x	x	x	x
COc1ccc(Nc2nc(NCc3ccco3)nc(N/N=C/c3ccccc3)n2)cc1	-2%	u	2.6µM*	4%	-7%	-7%
COC(=O)c1c(C)[nH]c(C(=O)/C=C/c2ccccc2Cl)c1C	u	u	u	2µM*	18%	x
Clc1ccccc1OCc1nc(-c2ccncc2)no1	2µM*	11µM*	u	2.8µM*	u	13µM*
O=C(Nc1ccc(NC(=O)c2ccc([N+](=O)[O-])cc2[N+](=O)[O-])cc1)c1ccco1	18%	2%	u	1%	15%	x
Cc1ccccc1NC(=O)CSc1ccc(-c2cccs2)nn1	x	-2%	x	x	x	x
C/C(=N/NC(=O)c1ccc(C)s1)c1cccc(NC(=O)COc2ccc(Cl)cc2C)c1	3%	5.4µM*	1%	26%	7%	-8%
COc1ccccc1N(C)S(=O)(=O)c1ccc(C(=O)NCCc2ccc(F)cc2)cc1	4%	1%	u	-1%	-30%	x
O=C(c1cc(-c2cccc(Cl)c2)nc2ccccc12)N1CCCC1	4%	17µM*	-3%	-4%	-6%	x
CC(NC(=O)c1ccccc1NC(=O)c1ccco1)C(=O)O (stereo not drawn)	0.32µM*	21µM*	u	0.56µM*	u	0.32µM*
COC(=O)c1ccc(NC(=O)CCc2c(C)nn(-c3ccc(N4CCCCC4)nn3)c2C)cc1	x	9.5µM*	x	x	x	x
Cc1ccc(C(=O)N/C(=C\c2ccc(-c3cc(Cl)ccc3Cl)o2)C(=O)NCc2cccnc2)cc1	u	19µM*	u	u	5%	8%
O=[N+]([O-])c1cc(CN2CCOCC2)c2cccnc2c1O	15%	4%	-11%	-13%	-4%	-68%
